In paper PMC10812921, “Transcriptional Coactivator BOB1 (OBF1, OCA-B) Modulates the Specificity of DNA Recognition by the POU-Domain Factors OCT1 and OCT2 in a Monomeric Configuration”:

Each sequence was assayed against POU1 (OCT1 POU domain) (human, UniProt P14859 260-458) (assay: EMSA-SELEX-seq; no BOB1; 20 mM Tris-HCl pH 7.6, 140 mM NaCl, 10% glycerol, 0.5 mM EDTA, 0.05% Triton X-100, 0.1 mg/mL BSA, 0.1 mg/mL poly(dI-dC), 5 mM DTT, room temperature, 20 min; high values mean tight binding). Conditions: protein: recombinant; dsDNA, one strand shown.
POU1 (OCT1 POU domain), sequence (P14859 260-458): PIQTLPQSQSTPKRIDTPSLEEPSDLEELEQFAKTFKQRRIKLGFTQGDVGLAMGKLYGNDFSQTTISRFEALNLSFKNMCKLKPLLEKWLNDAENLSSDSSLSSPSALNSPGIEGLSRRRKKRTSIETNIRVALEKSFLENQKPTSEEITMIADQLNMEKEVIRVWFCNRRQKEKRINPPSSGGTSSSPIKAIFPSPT
Procedure, shortened: (§1)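 Tagged POU-domain proteins were expressed in E. coli BL21, purified under denaturing conditions and renatured. Then 30 ng was mixed with 300 ng of a PCR-amplified double-stranded random 35-nt library, with or without 28 ng coactivator protein, in 20 μL Tris–HCl pH 7.6 binding buffer for 20 min at RT. Complex bands were cut from native 6% PAGE, eluted and PCR-amplified over four rounds, then Illumina-sequenced. Binding preference is the percentage of sequenced 8-mers matching a motif pattern.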

Sequence	binding signal
ACATGAAA	0.0671 % of ANNNNAAN 8-mers
AAACAAAA	0.156 % of ANNNNAAN 8-mers
AAGCTAAC	0.0137 % of ANNNNAAN 8-mers
ACGTAAAA	0.0648 % of ANNNNAAN 8-mers
AGCTTAAA	0.037 % of ANNNNAAN 8-mers
ATATAAAC	0.0637 % of ANNNNAAN 8-mers
ACAAAAAA	0.0656 % of ANNNNAAN 8-mers
ACTACAAC	0.0122 % of ANNNNAAN 8-mers
AGGTGAAG	0.04 % of ANNNNAAN 8-mers
ACTACAAT	0.0309 % of ANNNNAAN 8-mers
AGGATAAG	0.0496 % of ANNNNAAN 8-mers
AGACTAAA	0.0374 % of ANNNNAAN 8-mers
AGGCGAAG	0.024 % of ANNNNAAN 8-mers
AGCCGAAA	0.0191 % of ANNNNAAN 8-mers
ACCAGAAG	0.0137 % of ANNNNAAN 8-mers
ACAGGAAT	0.0622 % of ANNNNAAN 8-mers
AACCGAAC	0.013 % of ANNNNAAN 8-mers
AAGACAAG	0.0259 % of ANNNNAAN 8-mers
ACACAAAA	0.0454 % of ANNNNAAN 8-mers
ATGCCAAG	0.0305 % of ANNNNAAN 8-mers

Sequence	binding signal
AGCTAAAG	0.0278 % of ANNNNAAN 8-mers
ACTCCAAA	0.0259 % of ANNNNAAN 8-mers
AGGTGAAC	0.021 % of ANNNNAAN 8-mers
AATAGAAG	0.0534 % of ANNNNAAN 8-mers
ACGTGAAA	0.0374 % of ANNNNAAN 8-mers
ACGGGAAG	0.0332 % of ANNNNAAN 8-mers
ACTTAAAG	0.0328 % of ANNNNAAN 8-mers
ATAAGAAC	0.0362 % of ANNNNAAN 8-mers
AGCGCAAA	0.0263 % of ANNNNAAN 8-mers
AAATTAAG	0.303 % of ANNNNAAN 8-mers
AATTGAAC	0.0492 % of ANNNNAAN 8-mers
AATGTAAC	0.0591 % of ANNNNAAN 8-mers
ATCTTAAC	0.0351 % of ANNNNAAN 8-mers
ACGGAAAG	0.0397 % of ANNNNAAN 8-mers
AGATGAAC	0.0286 % of ANNNNAAN 8-mers
ACGATAAA	0.037 % of ANNNNAAN 8-mers
ACTGTAAG	0.0225 % of ANNNNAAN 8-mers
AGAACAAG	0.0221 % of ANNNNAAN 8-mers
ATAGCAAA	0.0744 % of ANNNNAAN 8-mers

Each sequence was assayed against T1, POU2 (OCT2 POU domain) (human, UniProt P09086 175-386) in the same assay as above. Conditions: protein: recombinant; dsDNA, one strand shown.
T1 sequence: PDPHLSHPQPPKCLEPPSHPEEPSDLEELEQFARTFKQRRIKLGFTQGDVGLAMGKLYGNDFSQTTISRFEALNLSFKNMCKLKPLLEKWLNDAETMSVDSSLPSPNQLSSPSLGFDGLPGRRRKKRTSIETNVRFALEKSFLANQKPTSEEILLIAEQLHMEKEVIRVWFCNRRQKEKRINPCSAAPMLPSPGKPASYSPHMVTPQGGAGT
Procedure, shortened: as §1

Sequence	binding signal
ACATGAAA	0.0708 % of ANNNNAAN 8-mers
AAACAAAA	0.115 % of ANNNNAAN 8-mers
AAGCTAAC	0.0178 % of ANNNNAAN 8-mers
ACGTAAAA	0.0529 % of ANNNNAAN 8-mers
AGCTTAAA	0.0437 % of ANNNNAAN 8-mers
ATATAAAC	0.0719 % of ANNNNAAN 8-mers
ACAAAAAA	0.0621 % of ANNNNAAN 8-mers
ACTACAAC	0.0196 % of ANNNNAAN 8-mers
AGGTGAAG	0.0386 % of ANNNNAAN 8-mers
ACTACAAT	0.0282 % of ANNNNAAN 8-mers
AGGATAAG	0.0558 % of ANNNNAAN 8-mers
AGACTAAA	0.0443 % of ANNNNAAN 8-mers
AGGCGAAG	0.0305 % of ANNNNAAN 8-mers
AGCCGAAA	0.0247 % of ANNNNAAN 8-mers
ACCAGAAG	0.0167 % of ANNNNAAN 8-mers
ACAGGAAT	0.0685 % of ANNNNAAN 8-mers
AACCGAAC	0.0173 % of ANNNNAAN 8-mers
AAGACAAG	0.0305 % of ANNNNAAN 8-mers
ACACAAAA	0.0374 % of ANNNNAAN 8-mers
ATGCCAAG	0.0357 % of ANNNNAAN 8-mers

Sequence	binding signal
AGCTAAAG	0.0282 % of ANNNNAAN 8-mers
ACTCCAAA	0.0219 % of ANNNNAAN 8-mers
AGGTGAAC	0.0259 % of ANNNNAAN 8-mers
AATAGAAG	0.0587 % of ANNNNAAN 8-mers
ACGTGAAA	0.0386 % of ANNNNAAN 8-mers
ACGGGAAG	0.0339 % of ANNNNAAN 8-mers
ACTTAAAG	0.0437 % of ANNNNAAN 8-mers
ATAAGAAC	0.0518 % of ANNNNAAN 8-mers
AGCGCAAA	0.0305 % of ANNNNAAN 8-mers
AAATTAAG	0.342 % of ANNNNAAN 8-mers
AATTGAAC	0.0575 % of ANNNNAAN 8-mers
AATGTAAC	0.0639 % of ANNNNAAN 8-mers
ATCTTAAC	0.0449 % of ANNNNAAN 8-mers
ACGGAAAG	0.0443 % of ANNNNAAN 8-mers
AGATGAAC	0.0363 % of ANNNNAAN 8-mers
ACGATAAA	0.0432 % of ANNNNAAN 8-mers
ACTGTAAG	0.027 % of ANNNNAAN 8-mers
AGAACAAG	0.0334 % of ANNNNAAN 8-mers
ATAGCAAA	0.0552 % of ANNNNAAN 8-mers

Each sequence was assayed against POU1 (OCT1 POU domain);BOB1 (OBF1, OCA-B) (human;human, UniProt P14859;Q16633 260-458;1-256, |) (assay: EMSA-SELEX-seq; with BOB1 (ternary complex band); 20 mM Tris-HCl pH 7.6, 140 mM NaCl, 10% glycerol, 0.5 mM EDTA, 0.05% Triton X-100, 0.1 mg/mL BSA, 0.1 mg/mL poly(dI-dC), 5 mM DTT, room temperature, 20 min; high values mean tight binding). Conditions: protein: recombinant;recombinant; copies: 1;1; dsDNA, one strand shown.
Procedure, shortened: as §1

Sequence	binding signal
ACATGAAA	0.0823 % of ANNNNAAN 8-mers
AAACAAAA	0.256 % of ANNNNAAN 8-mers
AAGCTAAC	0.0191 % of ANNNNAAN 8-mers
ACGTAAAA	0.0823 % of ANNNNAAN 8-mers
AGCTTAAA	0.0258 % of ANNNNAAN 8-mers
ATATAAAC	0.055 % of ANNNNAAN 8-mers
ACAAAAAA	0.0808 % of ANNNNAAN 8-mers
ACTACAAC	0.0164 % of ANNNNAAN 8-mers
AGGTGAAG	0.0339 % of ANNNNAAN 8-mers
ACTACAAT	0.0285 % of ANNNNAAN 8-mers
AGGATAAG	0.0523 % of ANNNNAAN 8-mers
AGACTAAA	0.0297 % of ANNNNAAN 8-mers
AGGCGAAG	0.0242 % of ANNNNAAN 8-mers
AGCCGAAA	0.0238 % of ANNNNAAN 8-mers
ACCAGAAG	0.018 % of ANNNNAAN 8-mers
ACAGGAAT	0.0476 % of ANNNNAAN 8-mers
AACCGAAC	0.0117 % of ANNNNAAN 8-mers
AAGACAAG	0.0261 % of ANNNNAAN 8-mers
ACACAAAA	0.0644 % of ANNNNAAN 8-mers
ATGCCAAG	0.025 % of ANNNNAAN 8-mers

Sequence	binding signal
AGCTAAAG	0.0289 % of ANNNNAAN 8-mers
ACTCCAAA	0.0277 % of ANNNNAAN 8-mers
AGGTGAAC	0.0222 % of ANNNNAAN 8-mers
AATAGAAG	0.0558 % of ANNNNAAN 8-mers
ACGTGAAA	0.0386 % of ANNNNAAN 8-mers
ACGGGAAG	0.0254 % of ANNNNAAN 8-mers
ACTTAAAG	0.0328 % of ANNNNAAN 8-mers
ATAAGAAC	0.0332 % of ANNNNAAN 8-mers
AGCGCAAA	0.0324 % of ANNNNAAN 8-mers
AAATTAAG	0.238 % of ANNNNAAN 8-mers
AATTGAAC	0.0386 % of ANNNNAAN 8-mers
AATGTAAC	0.046 % of ANNNNAAN 8-mers
ATCTTAAC	0.0402 % of ANNNNAAN 8-mers
ACGGAAAG	0.0406 % of ANNNNAAN 8-mers
AGATGAAC	0.0207 % of ANNNNAAN 8-mers
ACGATAAA	0.0324 % of ANNNNAAN 8-mers
ACTGTAAG	0.0265 % of ANNNNAAN 8-mers
AGAACAAG	0.0219 % of ANNNNAAN 8-mers
ATAGCAAA	0.078 % of ANNNNAAN 8-mers
